Consider 59 compounds from PubChem BioAssay AID463173 (ICCB-Longwood Screening Facility, Harvard Medical School, 2010).

About 4,300 (8.3%) of roughly 52,000 compounds were called active. Shown is part of a subset that was picked to be rich in actives. Values without a mark were called inactive. No stated cut-off is given here; in the data, active means survival mostly below about 52% (no sharp cut-off); inactive means mostly above about 56%.

This test has as its system DeltatarO mutant. Briefly: growth inhibition of S. aureus wild type versus tarO mutant, primary screen, teichoic acid synthesis inhibitors, RN4220, OD600 (AID 463173). To be noted: OD600, 18 h, active compounds read low, screened at 18.75 µg/mL (by protocol).
Take `CCC(Sc1nc2nccnc2c(=O)n1Cc1ccc(OC)cc1)C(=O)NC1CCCCC1` (centres undefined): the survival was 104%.
On to `CCc1nn(-c2ccccc2)c2nc(-c3ccc(O)cc3)c3cc(OC)c(OC)cc3c12`, for which the survival was 74%.
For `Cc1ccccc1Cn1nnc2c(=O)[nH]c(C3CCN(C(=O)c4ccc(F)cc4)CC3)nc21`, the survival is 52% (active).
Under `CCc1ccccc1NC(=O)C(CC)Oc1ccccc1-c1nnc(-c2ccccc2)o1` (centres undefined) stands 32% (active); under `O=C(Nc1cccc(C(F)(F)F)c1)c1ccc2snnc2c1`, 111%; under `CCOC(=O)c1ccc(NC(=O)CCC(=O)N2Cc3ccccc3Oc3ncccc32)cc1`, 92%.
For the compound `COC(=O)c1ccc(NC(=O)c2cc(=O)c3ccc(C)cc3o2)cc1`, the survival is 96%.
Next, `CCC(=O)Nc1ccccc1-c1nc2ccccc2n(CC(=O)Nc2ccc(C)c(C)c2)c1=O`: 47%.
Next, `Cc1ccc2c(=O)cc(C(=O)Nc3nc4ccc(Cl)cc4s3)oc2c1`: 25% (active).
Regarding `Cc1ccc(Nc2c(-c3cccnc3)nc3ccc(Br)cn23)cc1`, the survival is 80%.
Next, `Cc1ccc2nc(N3CCN(c4cccc(C)c4C)CC3)c3nnnn3c2c1`: 81%; `CC(=O)N1CCc2cc(CNC(=O)Cc3ccc(F)cc3)ccc21`: 94%; `CCNC(=O)Cc1ccc(NC(=O)N2CCCCc3ccccc32)cc1`: 74%.
As for `O=C(Cn1ccn(-c2cccc(Cl)c2)c(=O)c1=O)c1ccc(F)cc1`, the survival was 59%.
On to `CCOc1ccc(CNC(=O)c2ccc(NC(=O)c3nsc4ccccc34)cc2)cc1`, for which the survival is 79%.
`COc1ccc(Nc2nc(N)nc(N)c2S(=O)(=O)c2ccccc2)cc1`: the survival is 78%.
Turning to `COc1cccc(C(=O)Nc2c3c(nn2-c2ccc(C)cc2C)CS(=O)(=O)C3)c1OC`, the survival is 116%.
Under `COc1ccc(OC)c(NC(=O)c2cnc(Nc3ccc(C)c(Cl)c3)c3ccccc23)c1` stands 44% (active); under `COC(=O)Cn1nc(C)c2c(C)n(-c3ccccc3)nc2c1=O`, 90%; under `O=c1[nH]c(SCc2ccc(Br)cc2)nc2c1CCCC2`, 52%.
Next, `COc1ccccc1NC(=O)Cn1c(=O)n(-c2cccc(C(C)=O)c2)c(=O)c2c3c(sc21)CN(C(C)=O)CC3`: 89%; `CCCN(Cc1cccs1)C(=O)Nc1ccc(F)c(Cl)c1`: 58%.
Next, `CCS(=O)(=O)c1ncc(N(Cc2ccccc2)Cc2ccco2)c(C(=O)Nc2cccc(Cl)c2C)n1`: 60%; `Cc1ccc2oc(=O)n(CCNC(=O)Nc3ccc(C)c(F)c3)c2c1`: 108%.
`CC1(NS(=O)(=O)c2ccccc2)CCS(=O)(=O)C1` (centres undefined): the survival is 98%.
For the compound `CN(C)C(=O)Cn1nc(-c2ccccc2)c2ccccc2c1=O`, the survival is 92%.
Next, `CC(=O)N1CCOc2cc(S(=O)(=O)Nc3cc(C(F)(F)F)ccc3Cl)c(C)cc21`: 94%; `CCOc1ccc(/C=C/c2nc(C#N)c(NC3CCCCC3)o2)cc1`: 65%.
For `O=C(CSc1oc(-c2ccccc2)nc1S(=O)(=O)c1ccccc1)c1ccccc1`, the survival is 148%.
Under `COc1cc(NS(=O)(=O)c2ccc(NC(=O)c3ccc(C(C)=O)cc3)cc2)nc(OC)n1` stands 87%.
With `NNC(=O)C1CCN(S(=O)(=O)c2ccccc2N)CC1`, the survival was 95%.
As to `Cc1ccc(CCNC(=O)c2ccc(Nc3nc4ccccc4n4nnnc34)cc2)cc1`, the survival is 72%.
Next, `Cc1ccccc1CNC(=O)CCSCc1cnn(-c2ccccc2)c1-n1cccc1`: 64%.
Next, `Cc1cc(C)c(NC(=O)CCn2c(=O)c3cccn3c3ccccc32)c(C)c1`: 49%; `CCN(CC)CCN1C(=O)c2ccccc2NC1c1ccccc1F` (centres undefined): 106%.
For the compound `COc1ccccc1OCCn1c(C(C)Oc2ccccc2)nc2ccccc21` (centres undefined), the survival was 66%.
Regarding `CCOC(=O)c1ccc(NC(=O)CSc2c3c(nc4cc(Cl)ccc24)CCCC3)cc1`, the survival is 68%.
As to `Cc1ccc(NC(=O)CN2C(=O)C(C)(C)c3cc(S(=O)(=O)N4CCCCC4)ccc32)c(Br)c1`, the survival was 67%.
For the compound `CCCN(CCC)S(=O)(=O)c1ccc(C)cc1`, the survival was 97%.
Consider `CN1C(=O)Cc2cc(S(=O)(=O)N3CCN(c4ccccc4F)CC3)ccc21`, for which the survival was 107%.
Next, `O=C(Nc1ccc(OC(F)(F)F)cc1)C1CCCN(S(=O)(=O)c2cccc3nonc23)C1` (centres undefined): 96%; `COc1ccc(Cn2c(CNC(=O)Cc3cccc([N+](=O)[O-])c3)nc3cccnc32)cc1`: -5% (active); `CC1CCc2c(sc(NC(=S)NC(=O)c3ccn(C)n3)c2C(N)=O)C1` (centres undefined): 99%.
Under `Cn1c(N2CCN(S(=O)(=O)c3ccc(Cl)cc3)CC2)nc2ccccc21` stands 83%; under `O=C(NCCc1cccs1)c1ccc(Cn2c(SCc3ccccc3)nc3cccnc32)cc1`, 99%; under `CCCc1cc(=O)[nH]c(Nc2cc(Cl)ccc2OC)n1`, 68%.
Take `CCOC(=O)c1ccccc1NC(=O)N(C(C)C)C1CCN(C(C)=O)CC1`: the survival is 73%.
For `COc1ccc(CNC(=O)c2nc(SCc3ccc(C)cc3)ncc2Cl)cc1`, the survival was 67%.
Next, `O=C(O)CNCc1nc2ccccc2[nH]1`: 95%; `COc1cc(NC(=O)CSc2nc3nc(C)c(Cc4ccccc4Cl)c(C)n3n2)cc(OC)c1`: 73%.
Next, `CCC(C)Cn1c(COc2ccc(OC)cc2)nc2ccccc21` (centres undefined): -1% (active); `O=C(CSc1nc2c([nH]c3ccccc32)c(=O)n1-c1cccc(Cl)c1)c1ccccc1`: 47% (active).
Next, `Cc1cccc(Cn2c(SCc3ccc(C(=O)NCc4ccccc4F)cc3)nc3cccnc32)c1`: 98%; `Nc1n[nH]c(N)c1N=Nc1ccc(Cl)cc1`: 64%; `COc1cccc(CNC(=O)C(Cc2ccccc2)NS(=O)(=O)c2ccc3c(c2)CCN3C(C)=O)c1` (centres undefined): 70%.
For the compound `COc1ccc(C(=O)Nc2ccc3nc4c(c(Nc5ccccc5OC)c3c2)CCCC4)c(OC)c1`, the survival is 48% (active).
Under `Cc1ccc(CN2C(=O)C3(c4ccccc42)N(c2cccc(F)c2)C(=O)CS3(=O)=O)cc1` (centres undefined) stands 75%; under `COC(=O)c1cccc(CN2C(=O)SC(Nc3ccc(Br)cc3)C2=O)c1` (centres undefined), 23% (active); under `Cc1cccc(-c2noc(-c3ccc(N4CCOCC4)c([N+](=O)[O-])c3)n2)c1`, 67%.
